Data: PubChem BioAssay AID1159580 (chemical genetic matrix, 2015)
Several values for one entry are separate records, joined by “and”; a condition that tells them apart may be missing. Equal entries are not always repeated. About 2,000 (36%) of roughly 5,500 compounds were called active. Not shown: some 18% with an inconclusive outcome. Cut-off read from the data, not from the text of the source: active = normalized growth mostly below about 0.91 (no sharp cut-off); inconclusive = no clear call, values can overlap the other calls; inactive = mostly above about 0.92. This is one part of the list.

Test: chemical genetic growth profiling, strain panel (AID 1159580);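 note: tested at 20 µM; growth read once vehicle control cultures reached saturation at 30 °C; 1 = growth at the plate median or of vehicle wells; lower values mean less growth of the strain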
Settings: S. cerevisiae deletion strains, growth OD

Measured: normalized growth

NC[C@H]1O[C@H](OC2[C@@H](N)C[C@@H](N)[C@H](O[C@H]3O[C@H](CO)[C@@H](O)[C@H](N)[C@H]3O)[C@H]2O)[C@H](O)[C@@H](O)[C@@H]1O (some centres undefined)
inactive: locus YAL013W, strain DEP1, active compounds read low 0.997 | locus YAL021C, strain ccr4, active compounds read low 0.993 | locus YAL026C, strain drs2, active compounds read low 0.998 | locus YAL030W, strain snc1, active compounds read low 1 | locus YBL061C, strain skt5, active compounds read low 1.01 | locus YBR009C, strain hhf1, active compounds read low 1.01 | locus YBR021W, strain FUR4, active compounds read low 0.97 | locus YBR023C, strain chs3, active compounds read low 0.983 | locus YBR171W, strain sec66, active compounds read low 0.989 | locus YBR229C, strain ROT2, active compounds read low 0.988 | locus YBR231C, strain swc5, active compounds read low 0.998 | locus YBR279W, strain paf1, active compounds read low 1.01 | locus YCL011C, strain gbp2, active compounds read low 0.999 | locus YCL016C, strain dcc1, active compounds read low 0.985 | locus YCL029C, strain bik1, active compounds read low 0.985 | locus YCL061C, strain MRC1, active compounds read low 0.99 | locus YCL069W, strain vba3, active compounds read low 0.998 | locus YCR088W, strain abp1, active compounds read low 0.994 | locus YDL005C, strain med2, active compounds read low 0.994 | locus YDL035C, strain GPR1, active compounds read low 1.02 | locus YDL040C, strain nat1, active compounds read low 1 | locus YDL074C, strain BRE1, active compounds read low 0.991 | locus YDL101C, strain DUN1, active compounds read low 0.986 | locus YDL134C, strain PPH21, active compounds read low 1.01 | locus YDL185W, strain tfp1, active compounds read low 0.997 | locus YDL192W, strain arf1, active compounds read low 0.98 | locus YDR001C, strain nth1, active compounds read low 0.995 | locus YDR069C, strain doa4, active compounds read low 1 | locus YDR101C, strain arx1, active compounds read low 0.99 | locus YDR137W, strain rgp1, active compounds read low 0.997 | locus YDR150W, strain NUM1, active compounds read low 1 | locus YDR159W, strain sac3, active compounds read low 1 | locus YDR162C, strain NBP2, active compounds read low 1 | locus YDR195W, strain ref2 0.961 | locus YDR297W, strain sur2, active compounds read low 0.998 | locus YDR318W, strain mcm21, active compounds read low 0.978 | locus YDR334W, strain swr1, active compounds read low 0.988 | locus YDR335W, strain msn5, active compounds read low 1 | locus YDR388W, active compounds read low 0.993 | locus YDR392W, strain spt3, active compounds read low 0.935 | locus YDR502C, strain sam2, active compounds read low 1.01 | locus YEL003W, strain gim4, active compounds read low 1.01 | locus YEL037C, strain rad23, active compounds read low 1.01 | locus YEL061C, strain CIN8 (second series), active compounds read low 0.999 | locus YEL061C, strain CIN8, active compounds read low 0.997 | locus YER015W, strain faa2, active compounds read low 0.978 | locus YER016W, strain bim1, active compounds read low 1.01 | locus YER110C, active compounds read low 0.97 | locus YER111C, strain swi4, active compounds read low 0.994 | locus YER155C, strain BEM2 (second series), active compounds read low 0.993 | locus YER155C, strain BEM2, active compounds read low 0.993 | locus YER167W, strain BCK2, active compounds read low 0.989 | locus YFR010W, strain ubp6, active compounds read low 1 | locus YGL078C, strain dbp3, active compounds read low 0.973 | locus YGL086W, strain mad1, active compounds read low 1 | locus YGL167C, strain pmr1, active compounds read low 1.01 | locus YGL173C, strain kem1, active compounds read low 0.996 | locus YGL227W, strain vid30, active compounds read low 0.991 | locus YGL240W, strain doc1, active compounds read low 0.99 | locus YGL248W, strain PDE1, active compounds read low 0.984 | locus YGL253W, strain hxk2, active compounds read low 1.01 | locus YGR135W, strain pre9, active compounds read low 0.943 | locus YGR252W, strain gcn5, active compounds read low 0.967 | locus YHR013C, strain ard1, active compounds read low 0.982 | locus YHR027C, strain rpn1, active compounds read low 1 | locus YHR030C, strain SLT2, active compounds read low 0.991 | locus YHR079C, strain IRE1 (second series), active compounds read low 0.982 | locus YHR079C, strain IRE1, active compounds read low 0.993 | locus YHR094C, strain hxt1, active compounds read low 0.975 | locus YHR129C, strain ARP1, active compounds read low 0.994 | locus YHR142W, strain chs7, active compounds read low 0.998 | locus YHR200W, strain rpn10, active compounds read low 0.993 | locus YIL066C, strain RNR3, active compounds read low 0.994 | locus YIL073C, strain SPO22, active compounds read low 0.954 | locus YIL125W, strain kgd1, active compounds read low 0.987 | locus YIR030C, strain dcg1, active compounds read low 0.99 | locus YJL092W, strain hpr5, active compounds read low 1 | locus YJL095W, strain BCK1 (second series), active compounds read low 0.997 | locus YJL095W, strain BCK1, active compounds read low 0.99 and 1.01 | locus YJL115W, strain asf1, active compounds read low 0.997 | locus YJL129C, strain trk1, active compounds read low 0.991 | locus YJL134W, strain LCB3, active compounds read low 0.996 | locus YJL154C, strain vps35, active compounds read low 0.992 | locus YJL164C, strain tpk1, active compounds read low 0.991 | locus YJL166W, strain qcr8, active compounds read low 0.99 | locus YJL168C, strain set2, active compounds read low 0.978 | locus YJL187C, strain SWE1 (second series), active compounds read low 0.984 | locus YJL187C, strain SWE1, active compounds read low 0.997 | locus YJR043C, strain POL32, active compounds read low 1.03
